A selection: hits, their analogues and other compounds. The true share with any hit is near 19%.
DT40 TDP1 CPT: qHTS for Inhibitors of human tyrosyl-DNA phosphodiesterase 1 (TDP1): qHTS in cells in presence of CPT; chicken DT40 Tdp1-/-;hTDP1 cells + 20 nM CPT, ATP luminescence, 48 h; Potency, µM (doses to about 46.2 µM), for inactives: at the highest dose activity change, negative = growth inhibition, most hits filed as inhibitors; 420,000 tested, 12% active; further: potency means the concentration at half of the fitted maximal effect; nearly all actives have a fitted effect of over 55% in size
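Chicken DT40 Tdp1-/- cells complemented with human TDP1, 400 cells/well, exposed to compounds plus 20 nM camptothecin for at least 48 h at 37 C; viability read as ATP content by CellTiter-Glo luminescence.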
DT40 TDP1 no CPT: qHTS for Inhibitors of human tyrosyl-DNA phosphodiesterase 1 (TDP1): qHTS in cells in absence of CPT. DT40 Tdp1-/- hTDP1 cells, no CPT, ATP luminescence, 48 h. Potency, µM (series often up to 46.2 µM), inactives show at the highest dose activity change, negative = growth inhibition, actives largely listed as inhibitors. 420,000 tested, 15% active. AID 686978, 2013; further: potency means the concentration at half of the fitted maximal effect; nearly all actives have a fitted effect of over 55% in size
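No-CPT arm: Tdp1-/-;hTDP1 DT40 cells (400/well) plus compounds, incubated ≥48 hr at 37 °C. Readout CellTiter-Glo luminescence.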
IL1B secr inh: qHTS for Inhibitors of Inflammasome Signaling: IL-1-beta AlphaLISA Primary Screen; THP-1 LPS/ATP IL-1B secretion, AlphaLISA, 16 h; stronger effect = lower value; activity change, % at 57.5 µM; 360,000 tested, 4.7% active; AID 743279, 2014; in the data active means activity change below about -50%; inconclusive means mostly about -30% to -49%
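THP-1 cells pretreated 1 hr with compounds (up to 57.5 uM final), then stimulated with LPS (250 ng/mL final) plus ATP (1.25 mM final); secreted IL-1B measured by AlphaLISA after 16 hr, decreased signal indicating inhibition.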
HT1080-NT tox: qHTS for induction of synthetic lethality in tumor cells producing 2HG: qHTS for the HT-1080-NT fibrosarcoma cell line; HT-1080-NT fibrosarcoma viability, CellTiter-Glo ATP luminescence, 48 h; 360,000 tested, 1.6% active; AID 686970, 2013; Potency, µM (top dose mostly 46.1 µM), for the others: at the top dose activity, negative = less viability, actives largely listed as cytotoxic;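 further: NT is the 2HG producing partner of a matched IDH1 knockdown line; potency means the concentration at half of the fitted maximal effect; 0% = DMSO-treated cells and -100% = media-only wells without cells; nearly all actives have a fitted effect of over 55% in size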
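Viability by CellTiter-Glo luminescence after 48 h compound exposure at 37C of HT-1080-NT cells (750/well, RPMI, 5% FBS). % activity scaled between DMSO wells and medium-only wells, then curve-fitted and categorized by curve class.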
HT1080 IDH1KD tx: qHTS for induction of synthetic lethality in tumor cells producing 2HG: qHTS for the HT-1080-IDH1KD cell line; HT-1080 IDH1 knockdown viability, ATP luminescence, 48 h; Potency, µM (highest dose often 46.1 µM), without a hit: top-dose activity, negative = toxicity, hits mostly cytotoxic; 360,000 tested, 2% active;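 further: potency means the concentration at half of the fitted maximal effect; 0% = DMSO wells and -100% = cell-free medium wells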
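In this qHTS, HT-1080 cells depleted of IDH1 are exposed for 48 h at 37 °C to compound titrations. Toxicity is scored from CellTiter-Glo luminescence, with DMSO as full viability and medium alone as none.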
ELG1 DNA repair: qHTS screen for small molecules that inhibit ELG1-dependent DNA repair in human embryonic kidney (HEK293T) cells expressing luciferase-tagged ELG1. HEK293T ELG1-luciferase reporter, luminescence, 16 h; DNA damage induced by 5-fluorouridine. Potency, µM (series often up to 46.1 µM), without a hit: at the top dose activity change, negative = inhibition, most hits filed as inhibitors. 330,000 tested, 2.3% active. AID 504467, 2011; further: potency means the concentration at half of the fitted maximal effect; nearly all actives have a fitted effect of over 55% in size
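Quantitative HTS, concentration-response format. 2,000 cells/well co-treated with 5-fluorouridine and compound, 16 hr in 5% CO2 at 37 °C; ONE-Glo luminescence read after 30 min.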
* hit, by the source's call; ? = inconclusive; nt = no result given; [ ] = another dose, or the depositor's remark. Unless noted, the call rests on the fitted dose curve; in most records, active means well fitted curve in the direction sought with a large enough effect; inconclusive means small, poorly fitted or top-dose-only effect, or another doubt; inactive means no such curve, though single readings can be large; an effect the other way counts as inactive or inconclusive. Unless noted, on the % scale 0 is the no-effect control and ±100 the full control effect.

SMILES	DT40 TDP1 CPT	DT40 TDP1 no CPT	IL1B secr inh	HT1080-NT tox	HT1080 IDH1KD tx	ELG1 DNA repair
CC1C(=O)NN=C1C(=O)N/N=C\C(Br)=C\c1ccccc1 (centres undefined)	6.5µM*	15µM*	-13	-11%	-22%	?
O=C(CN(Cc1ccccc1)C(=O)CCl)c1cccc(Br)c1	9.2µM*	16µM*	-98*	21µM*	16µM*	?
O=C(Nc1ccccc1OCc1cc(=O)n2ccccc2n1)Nc1ccccc1C(F)(F)F	5%	-9%	nt	nt	nt	nt
CCOC(=O)N/N=C\c1ccc([N+](=O)[O-])o1	?	22µM*	37	-10%	?	-26%
CSCCC(NC(=O)c1ccco1)C(=O)N1CC(C)OC(C)C1 (centres undefined)	-8%	2%	-20	0%	0%	8%
Cc1cc2nc(CCN(Cc3cccnc3)C(=S)Nc3ccccc3)[nH]c2cc1C	-28%	?	-50*	0%	-24%	?
COc1ccc(C(=O)C2CCCN(C(=O)c3noc4c3CCCC4)C2)cc1F (centres undefined)	?	18µM*	5	7%	6%	?
Cc1cccc(OCc2n(CC(=O)OC3CC(C)CCC3C(C)C)c3ccccc3[n+]2C)c1 (centres undefined)	5.2µM*	5.8µM*	-98*	18µM*	8.2µM*	?
C[C@H](CO)N1C[C@H](C)[C@@H](CN(C)C(=O)c2ccc3ccn(C)c3c2)OCc2cn(nn2)CCCC1=O	14%	-17%	25	-8%	3%	nt
Cn1c(-c2ccccc2O)cc2ccccc21	?	18µM*	5	?	0%[9.24 µM]	0%
Cc1ccc(C(=O)Nc2ccc(Nc3ccccc3)cc2)c(Cl)c1	?	?	-19	-7%	-22%	-15%
COc1cc(NC(=O)CCNS(=O)(=O)c2ccc3c(c2)CCC(=O)N3)cc(OC)c1	5%	3%	-1	-2%	-1%	6%
CCCCN(C)C(=O)Cn1cnc2sc(C)c(S(=O)(=O)N3CCC(C)CC3)c2c1=O	-13%	-13%	nt	nt	nt	nt
COc1cc2c(C(=O)N3CCN(c4cccc(Cl)c4)CC3)cn(CC(C)C)c(=O)c2cc1OC	23µM*	?	0	-23%	?	?
COc1ccc(C(C)C)cc1S(=O)(=O)NCCc1c(C)[nH]c2c(Cl)cccc12	29µM*	?	nt	nt	nt	nt
COc1ccc(/C=C2\Sc3ccc(C(=O)N4CCCC4)cc3N(C)C2=O)cc1OC	7%	?	11	-22%	-1%	?
COc1ccc(NS(=O)(=O)c2ccc(Cl)c(NC(=O)c3cccnc3Cl)c2)cc1	?	16µM*	14	-17%	-6%	?
Cn1cc(Br)c(C(=O)N/N=C/c2cc3c(cc2Cl)OCO3)n1	6%	0%	?	-9%	0%	?
O=C(c1ccc(Cl)c([N+](=O)[O-])c1)N1CCN(C(=O)c2ccco2)CC1	-10%	-29%	7	-2%	0%	-13%
O=C(Nc1ccc(Cl)cc1)N1CCCN(Cc2ccccc2F)C1	25µM*	?	?	?	13µM*	-5%

Bioassay records from PubChem BioAssay.
